# High-throughput results from PubChem BioAssay.
# This is one part of a sample in which hits are shown more often than they occur.
# IDE exosite inh = insulin-degrading enzyme (human) exo-site inhibition | P14735 | purified IDE, FL-6b probe fluorescence polarization; hits give low values | z-score at 20 µM | 17,000 compounds, 6.3% hits | AID 1259349;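 active means z-score of -3 or lower, meaning strong loss of probe binding signal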;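 further: His-tagged human IDE residues 42-1019 made in E. coli with 30 nM FL-6b probe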
# Target sequence (P14735 42-1019 limits assumed): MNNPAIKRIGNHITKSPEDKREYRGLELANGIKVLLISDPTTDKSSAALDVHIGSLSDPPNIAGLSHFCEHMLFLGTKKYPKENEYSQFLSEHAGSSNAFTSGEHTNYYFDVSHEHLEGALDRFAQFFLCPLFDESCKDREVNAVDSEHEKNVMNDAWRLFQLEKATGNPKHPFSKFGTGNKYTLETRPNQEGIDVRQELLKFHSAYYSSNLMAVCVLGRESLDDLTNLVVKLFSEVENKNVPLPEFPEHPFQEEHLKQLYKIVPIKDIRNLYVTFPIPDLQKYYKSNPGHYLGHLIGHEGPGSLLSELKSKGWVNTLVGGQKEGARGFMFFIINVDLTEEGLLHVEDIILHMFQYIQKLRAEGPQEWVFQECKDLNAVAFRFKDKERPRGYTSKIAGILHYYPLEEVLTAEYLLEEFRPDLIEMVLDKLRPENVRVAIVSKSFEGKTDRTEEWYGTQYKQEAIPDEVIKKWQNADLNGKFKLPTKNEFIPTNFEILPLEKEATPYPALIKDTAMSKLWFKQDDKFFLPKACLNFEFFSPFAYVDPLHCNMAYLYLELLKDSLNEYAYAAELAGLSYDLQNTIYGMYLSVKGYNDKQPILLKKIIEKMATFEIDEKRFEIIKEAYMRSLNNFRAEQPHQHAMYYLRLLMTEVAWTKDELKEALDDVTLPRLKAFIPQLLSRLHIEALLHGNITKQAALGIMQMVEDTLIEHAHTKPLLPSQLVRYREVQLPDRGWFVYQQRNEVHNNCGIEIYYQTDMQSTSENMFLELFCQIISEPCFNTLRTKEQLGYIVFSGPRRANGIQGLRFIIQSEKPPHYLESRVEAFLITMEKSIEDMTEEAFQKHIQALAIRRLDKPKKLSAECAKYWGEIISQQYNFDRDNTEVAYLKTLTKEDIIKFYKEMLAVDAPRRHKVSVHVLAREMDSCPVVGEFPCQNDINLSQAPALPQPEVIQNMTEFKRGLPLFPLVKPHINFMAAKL
# * hit, by the source's call; ! = repeats disagree.
SMILES,IDE exosite inh
CC(C)CC#Cc1ccc([C@H]2[C@H](CO)N3C(=O)CN(S(C)(=O)=O)C[C@@H]23)cc1,4.6
N#C[C@@H]1[C@H](c2ccccc2)[C@@H](CO)N1C(=O)CN1CCOCC1,1.6
CCCNC(=O)N1CC(=O)N2[C@@H](CO)[C@H](c3ccc(C#Cc4cccc(OC)c4)cc3)[C@@H]2C1,-2.8
O=C(c1ccncc1)N1CC(=O)N2[C@H](CO)[C@H](c3ccc(-c4cccnc4)cc3)[C@@H]2C1,1.6
COCC(=O)N1CCCCN2[C@H](C1)[C@@H](c1ccc(-c3ccc(F)cc3)cc1)[C@@H]2CO,1.1
COc1ccc(C[C@H]2CCn3nncc3COC[C@@H](c3ccccc3)NC2=O)cc1,-0.58
COc1cccc(-c2ccc([C@H]3[C@H]4CN(C(=O)c5cccnc5)CC(=O)N4[C@H]3CO)cc2)c1,-0.65
C[C@H](CO)N1C[C@H](C)[C@@H](CN(C)S(=O)(=O)c2cn(C)cn2)OCc2ccccc2-c2ccccc2C1=O,0.14
CCN(C[C@@H]1[C@H](c2ccccc2)[C@H](CO)N1C(C)=O)C(=O)c1ccccn1,2.3
CCC(=O)NC[C@@H]1[C@H](c2ccc(C3=CCCC3)cc2)[C@@H](CO)N1C(=O)C1CC1,3
COCC(=O)N1CCCCN2[C@@H](CO)[C@H](c3ccc(-c4ccc(C)cc4)cc3)[C@@H]2C1,2.4
O=C(CN1CCOCC1)N1CCCCN2[C@@H](CO)[C@@H](c3ccc(/C=C/c4ccccc4)cc3)[C@@H]2C1,-10*
COc1ccc(S(=O)(=O)N2CCCCN3[C@@H](CO)[C@H](c4ccc(C#CCC(C)C)cc4)[C@@H]3C2)cc1,6.3
COc1ccc(-c2ccc([C@H]3[C@@H](CO)N4CCCCN(CC5CCOCC5)C[C@H]34)cc2)cc1,-0.35
Cc1ccccc1-c1ccc([C@H]2[C@@H](CO)N3CCCCN(C(=O)c4cccnc4)C[C@@H]23)cc1,-4.8*
OC[C@H]1[C@@H](c2ccc(-c3cccc(F)c3)cc2)[C@@H]2CN(CCC(F)(F)F)CCCCN12,1.3
Cc1ccccc1-c1ccc(C2[C@@H]3CN(C(=O)Nc4cccc(F)c4)C[C@H]2N3)cc1 (stereo not given in full),-6.4*
COc1ccc2c3c(n(C)c2c1)[C@@H](CO)N(S(=O)(=O)c1cn(C)cn1)CC31CCN(C)CC1,-0.19
COc1ccc(-c2ccc([C@@H]3[C@@H](CO)N4C(=O)CN(C(=O)Cc5ccccn5)C[C@@H]34)cc2)cc1,-1.9
Cc1ccc(-c2ccc([C@H]3[C@@H](CO)N4C(=O)CN(C(=O)CN5CCOCC5)C[C@@H]34)cc2)cc1,-0.81
N#C[C@@H]1[C@H](c2ccccc2C2=CCCC2)[C@H](CO)N1C(=O)NC1CCCCC1,-0.079
COCC(=O)N1CCCCN2[C@@H](CO)[C@H](c3ccc(-c4ccccc4)cc3)[C@@H]2C1,0.00094
O=C(c1cccc(F)c1)N1CCCCN2[C@H](C1)[C@H](c1ccc(-c3cccnc3)cc1)[C@@H]2CO,1.1
COCC(=O)N1CC(=O)N2[C@H](CO)[C@@H](c3ccc(-c4ccccc4C)cc3)[C@H]2C1,-0.94
CO[C@@H]1CC[C@@H]2CCOc3ccc(C#N)cc3C(=O)N(C)C[C@H](c3ccccc3)CC(=O)N(C)C[C@@H]1O2,-0.25
SMILES,IDE exosite inh
COc1ccccc1S(=O)(=O)N(C)C[C@@H]1OCc2ccccc2-c2ccccc2C(=O)N([C@H](C)CO)C[C@@H]1C,-0.36
COCC#Cc1ccc([C@H]2[C@@H](CO)N3C(=O)CN(C(=O)c4ccncc4)C[C@H]23)cc1,0.063
O=C1CN(S(=O)(=O)c2ccccc2)C[C@@H]2[C@H](c3ccc(C#CCc4ccccc4)cc3)[C@@H](CO)N12,1.7
Cc1cccc(-c2ccc([C@@H]3[C@H](CO)N4CCCCN(S(=O)(=O)c5ccccc5C)C[C@@H]34)cc2)c1,-11*
COc1ccc(-c2ccc([C@H]3[C@@H](C#N)N(C(=O)NC4CCCCC4)[C@@H]3CO)cc2)cc1,3
COc1ccccc1S(=O)(=O)N1C[C@@H]2N[C@H](C1)C2c1ccc(-c2cccnc2)cc1 (stereo not given in full),1.1
C/C=C/c1ccc([C@H]2[C@@H](CO)N(C(=O)C3CC3)[C@H]2CN(C)C(=O)C2CC2)cc1,0.95
COCC(=O)N1CC2(CCN(C(=O)c3cccnc3)CC2)c2c([nH]c3cc(OC)ccc23)[C@@H]1CO,-0.12
N#C[C@H]1[C@H](c2ccccc2-c2ccccc2F)[C@@H](CO)N1C(=O)Cc1ccccc1,-0.14
CCN(C[C@@H]1[C@@H](c2ccc(-c3ccccc3)cc2)[C@H](CO)N1C(C)=O)C(C)=O,0.43
COc1ccc(S(=O)(=O)N(C)C[C@H]2Oc3ccc(NC(=O)Nc4ccc(C(F)(F)F)cc4)cc3C(=O)N([C@@H](C)CO)C[C@@H]2C)cc1,1.2
COc1cc(CN2CC3(CN(C(=O)Nc4c(C)noc4C)C3)c3c([nH]c4cc(OC)ccc34)[C@H]2CO)cc(OC)c1,0.21
COc1ccccc1NC(=O)N1CC(=O)N2[C@H](CO)[C@@H](c3ccc(-c4ccc(F)cc4)cc3)[C@H]2C1,1.1
COc1cccc(C#Cc2ccc([C@@H]3[C@@H](C#N)N(C(=O)C4CCC4)[C@@H]3CO)cc2)c1,4.2
N#C[C@@H]1[C@H](c2ccc(C#Cc3ccccc3F)cc2)[C@H](CO)N1C(=O)C1CCOCC1,-6.4*
C[C@H]1CC=CC[C@@H](c2ccccc2)NC(=O)[C@H](C)N(C)C(=O)c2ccccc2O1 (mixture of isomers),0.87
COc1cccc(S(=O)(=O)N2CCCCN3[C@H](C2)[C@@H](c2ccc(-c4cncnc4)cc2)[C@@H]3CO)c1,0.96
O=C(c1cccnc1)N1CCCCN2[C@H](C1)[C@@H](c1ccc(C#Cc3ccccn3)cc1)[C@@H]2CO,-3.8*
Cc1cccc(-c2ccc([C@H]3[C@H](CO)N4C(=O)CN(C(=O)CN5CCOCC5)C[C@@H]34)cc2)c1,-6.3*
COCC(=O)N(C[C@H]1N[C@@H](CO)[C@@H]1c1ccc(-c2cccnc2)cc1)C(C)C,-0.77
O=C1CN(S(=O)(=O)Cc2ccccc2)C[C@@H]2[C@H](c3ccc(C#Cc4cccc(F)c4)cc3)[C@@H](CO)N12,4.4
O=C1CN(S(=O)(=O)Cc2ccccc2)C[C@H]2[C@H](c3ccc(C#Cc4ccccc4)cc3)[C@H](CO)N12,-1.5
O=C(c1cccc(F)c1)N1CC(=O)N2[C@@H](CO)[C@H](c3ccc(-c4ccccc4)cc3)[C@@H]2C1,2.4
CCC(=O)N1CCCCN2[C@H](CO)[C@@H](c3ccc(C#Cc4cccnc4)cc3)[C@@H]2C1,-5.2*
COc1cccc(C#Cc2ccc([C@H]3[C@H]4CN(C(=O)C5CC5)CC(=O)N4[C@H]3CO)cc2)c1,-7.3*
CCC(=O)N1CCCCN2[C@H](C1)[C@H](c1ccc(C#Cc3ccccc3F)cc1)[C@@H]2CO,-4.6*
COc1ccc(-c2ccc([C@@H]3[C@@H](C#N)N[C@@H]3CO)cc2)cc1,3.5
C/C=C/c1ccc([C@@H]2[C@H]3CN(C(=O)c4ccncc4)CC(=O)N3[C@H]2CO)cc1,-0.28
C[C@H]1CN([C@@H](C)CO)C(=O)CCCn2nncc2CO[C@H]1CN(C)Cc1ccc2cccnc2c1,0.047
